About 820 (0.2%) of roughly 410,000 compounds were called active. Roughly 2% stayed inconclusive and do not appear here. Calls follow the shape of the dose curve; as a rule, active = well fitted activation curve with a large enough effect; inconclusive = small, poorly fitted or top-dose-only effect; inactive = flat fitted curve, though single readings scatter; cell line not stated here. The sample as a whole holds a higher share of actives than the screen did.
experiment: A Quantitative High throughput Screen to Identify Chemical Modulators of PINK1 Expression; settings: PINK1 immunofluorescence, high-content cytometry, 24 h; series mostly up to 76.6 µM; activation (PINK1 increase): at the top concentration; also: nearly all actives have a fitted effect of over 65% in size; as to activation (PINK1 increase): % of control where 0% means no effect
In short: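 Stable cell line, 250 cells/well, 12 h attachment; compounds pinned at 5 concentrations, 24 h; CCCP control. Fixed with nuclear dye, primary antibodies 12 h at 10 degrees C, secondary plus cell stain; laser-scanning cytometer read.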
Potency is read from the fitted curve at half-maximal effect.

| SMILES | activation (PINK1 increase) | Potency |
| --- | --- | --- |
| COc1cc2nc(Cl)nc(NC3CC3)c2cc1OC | 1.67% (inactive) |  |
| COc1cc(OC)c(/C=C/c2ccnc3ccccc23)c(OC)c1 | 8.99% (inactive) |  |
| COCC(=O)Nc1cc(C(=O)N2CCCC(c3ccccc3)CC2)c2c(c1)nc(-c1ccncc1)n2C (centres undefined) | -0.433% (inactive) |  |
| O=C(NCc1cc(C(F)(F)F)cc(C(F)(F)F)c1)C1CC(c2cccc(F)c2)=NO1 (centres undefined) | 9.67% (inactive) |  |
| COCC(C)NC(=O)c1ccc(-n2nc(C(F)(F)F)cc2-c2cccs2)cc1 (centres undefined) | -2.38% (inactive) |  |
| Cc1cnc(C(=O)N2CCOc3ccc(CN4CCCC(C(=O)c5cccnc5)C4)cc3C2)[nH]1 (centres undefined) | -0.535% (inactive) |  |
| O=C1COc2ccc(-c3csc(-c4ccc(Cl)cc4)n3)cc2N1 | 5.95% (inactive) |  |
| Cc1cc(C)c(S(=O)(=O)NCCCN2CCOCC2)cc1Br | -1.42% [at 38.3 µM] (inactive) |  |
| S=c1[nH]c(=S)c2n[nH]nc2[nH]1 | 0.817% (inactive) |  |
| CCOC(=O)N1CCN(Cc2ccc3c(c2)CN(C(=O)c2cccc(-n4cccn4)c2)CCO3)CC1 | -0.805% (inactive) |  |
| CCC1(C2CCN(Cc3cccnc3)CC2)NC(=O)N(CC2COc3ccccc3O2)C1=O (centres undefined) | -0.0745% (inactive) |  |
| O=C(CCc1ccccc1)Nc1ccc(NC(=O)C2CCCCC2)nc1 | 9.37% (inactive) |  |
| CC(C)(C)C1CCC(NC(=O)c2cnn3c2NC(=C2CC2)C=C3C(F)F)CC1 (centres undefined) | -0.21% (inactive) |  |
| CN1CCN(/[N+]([O-])=N/Oc2ccc([N+](=O)[O-])cc2[N+](=O)[O-])CC1 | -0.224% (inactive) |  |
| OC(CBr)C[n+]1cccc2cc(Br)ccc21 (centres undefined) | -0.654% (inactive) |  |
| CCc1cccc(NC(=S)N(CCN(C)C)C2CCN(C(C)C)CC2)c1 | -1.23% (inactive) |  |
| CCCCOc1ccc(C(=O)NO)cc1 | 1.55% (inactive) |  |
| C=C1C=C(C)n2ncc(C(=O)Nc3ccccc3O)c2N1 | 1.83% (inactive) |  |
| O=S(=O)(NCCCN1CCOCC1)c1ccc(F)c(Cl)c1 | 4.27% (inactive) |  |
| N#Cc1ccc(C(=O)Nc2nc(-c3cccs3)c(C(=O)C(F)(F)F)s2)cc1 |  | 6.31 µM (active) |
| COCCCNC(=O)/C(C#N)=C/c1c(N2CCCCCC2)nc2ccccn2c1=O | 0.655% (inactive) |  |
| COc1ccccc1-c1ccnc(-n2ncc(C(=O)NCCCN3CCOCC3)c2C)n1 | 0.284% (inactive) |  |
| COCCN1CCN(C(=O)c2sc3ncnc(NCC4CCCO4)c3c2C)CC1 (centres undefined) | 0.389% (inactive) |  |
| FC(F)(F)c1cccc(-c2cn[nH]c2C2CCCN(Cc3cccn3-c3ccccn3)C2)c1 (centres undefined) | 1.02% (inactive) |  |
| CC(C)N1C[C@@H](NCc2ccccc2O)C[C@H]1C(=O)N1CCN(c2cccc(C(F)(F)F)c2)CC1 | -0.16% (inactive) |  |
| O=C(N/N=C/c1sc(N2CCCCC2)nc1-c1cccs1)c1cccnc1 |  | 20 µM (active) |
| C=COC(=O)N1CCN(/[N+]([O-])=N/Oc2ccc([N+](=O)[O-])cc2[N+](=O)[O-])CC1 | 1.32% (inactive) |  |

| SMILES | activation (PINK1 increase) | Potency |
| --- | --- | --- |
| c1ccc(CN2CCN(Cc3ccc4c(c3)CN(Cc3c[nH]c5ccccc35)CCO4)CC2)nc1 | -1.03% (inactive) |  |
| CCOc1ccc2c(c1)cc(CN(C(=O)CC)C1CCCCC1)c1nnnn12 | -2.48% (inactive) |  |
| O=C(NNS(=O)(=O)c1ccc(F)cc1)c1ccc([N+](=O)[O-])cc1Cl | 1.65% (inactive) |  |
| CCOC(=O)c1c(NC(=O)/C=C/c2ccc(OC)cc2)sc2c1CCC(C)C2 (centres undefined) | 0.453% (inactive) |  |
| O=c1c(-c2ccc(F)cc2)nc2cnc(N3CCOCC3)nc2n1-c1ccccc1 | 0.858% (inactive) |  |
| COCCn1c(=O)c(-c2ccc(OC)cc2)nc2cnc(Oc3cccc(Cl)c3)nc21 | 1.63% (inactive) |  |
| Cn1nccc1C(=O)NCC1CCC2(CCN(Cc3c(O)ccc4ccccc34)CC2)O1 (centres undefined) | -0.145% (inactive) |  |
| CO[C@H]1[C@H](NC(=O)C(C)C)c2ccccc2C12CCN(Cc1cnc(N(C)C)s1)CC2 | 0.667% (inactive) |  |
| COc1cc2nc(N3CCCN(C)CC3)nc(NC3CC3)c2cc1OC | 1.39% (inactive) |  |
| COc1ccccc1C(=O)N[C@@H]1c2ccccc2C2(CCN(Cc3nc(C(C)C)cs3)CC2)[C@H]1O | -1.21% (inactive) |  |
| CCCCn1c(SCC(=O)N2CCOCC2)nc2c1c(=O)n(C)c(=O)n2C | 2.85% (inactive) |  |
| COc1cccc(C(=O)Nc2ccc3oc(-c4ccc5ccccc5c4)nc3c2)c1 | -0.987% (inactive) |  |
| CC(C)Oc1cc(F)ccc1-c1cc(C(=O)Nc2ccc(F)cc2)[nH]n1 | 1.71% (inactive) |  |
| O=C(Nc1ccccc1C(F)(F)F)c1nc(S(=O)(=O)Cc2ccccc2F)ncc1Cl | 3.33% (inactive) |  |
| CNCCCOc1cc2nc(N3CCCN(C)CC3)nc(NC3CCN(C)CC3)c2cc1OC | 0.921% (inactive) |  |
| Cc1ccc(NC(=O)Nc2nnc(-c3ccncc3)s2)cc1 |  | 15.8 µM (active) |
| CCc1nc2cc(C(=O)NCC3CCS(=O)(=O)C3)cc(NC(=O)c3ccccc3OC)c2n1C (centres undefined) | 0.746% (inactive) |  |
| Cc1ccc2c(C)nc(N3CCCC(C(=O)NC(C)(C)CO)C3)nc2c1 (centres undefined) | -0.708% (inactive) |  |
| O=C(NN=Cc1ccccc1O)NN=Cc1ccccc1O |  | 0.891 µM (active) |
| COc1ccc(OC)c2sc(N3CCN(C(=O)C4COc5ccccc5O4)CC3)nc12 (centres undefined) | -0.0279% (inactive) |  |
| O=C(Nc1ccc([N+](=O)[O-])cc1)c1cnn2c1NC(=C1CC1)C=C2C(F)F | -0.0813% (inactive) |  |
| COc1ccc(S(=O)(=O)N2CCC(C(=O)NCc3ccco3)CC2)cc1C | -0.254% (inactive) |  |
| C=CCN(CC=C)S(=O)(=O)c1ccc(C(=O)Nc2sc3c(c2C(N)=O)CCCCC3)cc1 |  | 10 µM (active) |
| CC(C)(C(=O)NO)c1ccccc1 | 0.961% (inactive) |  |
| Cc1ccc(NC(=O)CCC(=O)N2CCC(c3ccccc3)=N2)cc1S(=O)(=O)N1CCCCC1 |  | 11.2 µM (active) |
| COc1ccccc1CNC(=O)C1CCN(C(=O)[C@@H]2Cc3ccccc3CN2)CC1 | -0.408% (inactive) |  |
| CN(C)c1ccc(/C=C2\C=Cc3ccccc32)cc1Br | 2.66% (inactive) |  |

| SMILES | activation (PINK1 increase) | Potency |
| --- | --- | --- |
| COc1ccc2c(c1)CCc1cnc(-n3ncc(C(=O)NCCN4CCOCC4)c3C)nc1-2 | 1.37% (inactive) |  |
| O=C(CSc1nc2ccccc2c(=O)n1CCCO)NC1CC1 | 0.89% (inactive) |  |
| C=C[C@](C)(O)CCC1C(=C)CCC2[C@@](C)(CO)CCC[C@@]12C (some centres undefined) | 6.03% (inactive) |  |
| CCS(=O)(=O)Nc1cc(C(=O)N2C[C@@H](C)O[C@@H](C)C2)c2c(c1)nc(-c1ccccc1)n2C | 0.73% (inactive) |  |
| C=CCSc1nsc(NC(=O)Nc2cccc(C(C)=O)c2)n1 |  | 15.8 µM (active) |
| COc1cc2nc(N3CCCN(C)CC3)nc(NC(C)C)c2cc1OC | 2.45% (inactive) |  |
| CCOc1ccc(S(=O)(=O)N2CCN(C(=S)NCC3CCCO3)CC2)cc1 (centres undefined) | 1.31% (inactive) |  |
| O=C(c1cccnc1)N1CCN(S(=O)(=O)c2cccs2)CC1 | 0.0275% (inactive) |  |
| COc1cc(=O)n2c(c1C(=O)N(C)Cc1nccs1)CCN(Cc1ccc(Cl)cc1)CC2 | 1.54% (inactive) |  |
| O=C(NCCN1CCOCC1)c1cnn(-c2nccc(-c3cccs3)n2)c1C1CC1 | 1.85% (inactive) |  |
| CC(C)Cc1cc(C(=O)Nc2cc(Br)ccc2O)no1 |  | 44.7 µM (active) |
| Cc1ccc(S(=O)(=O)NCCN2CCOCC2)cc1C |  | 14.1 µM (active) |
| CCCc1cc(=S)n2c([nH]c3ccccc32)c1C#N |  | 28.2 µM (active) |
| Cc1ccc(OCC(O)CN2CCN(CC(O)COc3ccc(C)cc3Cl)CC2)c(Cl)c1 (centres undefined) |  | 11.2 µM (active) |
| Cc1cc(C2=NNC(=Nc3ccc(S(=O)(=O)N4CCOCC4)cc3)SC2)c(C)n1CC1CCCO1 (centres undefined) |  | 35.5 µM (active) |
| C[C@@H]1CN(Cc2ccc3c(c2)CN(Cc2ccc(Oc4ncccn4)cc2)CCO3)C[C@H](C)O1 | 0.0196% (inactive) |  |
| COc1ccc(C(F)(F)F)cc1NC(=O)c1sc2nc(-c3cccs3)ccc2c1N | 16.7% (inactive) |  |
| COc1ccc2oc(=O)c(-c3cn4c(n3)sc3cc(OC)ccc34)cc2c1 | 2.47% (inactive) |  |
| CN1CCN(c2ncc3nc(-c4ccc(Cl)cc4)c(=O)n(-c4ccccc4)c3n2)CC1 | 3.94% (inactive) |  |
| COc1ccc(CCNC(=O)CCCCn2c(=O)c3ccccc3n(Cc3ccccc3)c2=O)cc1OC | 1.18% (inactive) |  |
| Cc1c(S(=O)(=O)O)oc2c1C(=O)C(=O)c1c-2ccc2c1CCCC2(C)C | -0.627% (inactive) |  |
| COc1ccccc1CNC(=O)C1CCN(S(=O)(=O)c2ccc3c(c2)OCCO3)CC1 | 1.24% (inactive) |  |
| CN(Cc1cccc2ncccc12)C(=O)c1cnn(-c2nccc(-c3ccccc3F)n2)c1C1CC1 | -0.707% (inactive) |  |
| O=C(Nc1ccc(N2CCN(C(=O)c3ccccc3)CC2)c(Cl)c1)c1cccnc1 | -3.19% (inactive) |  |
| CCC1CN(CCNC(=O)c2cccc(C)n2)Cc2cc(OC)ccc2O1 (centres undefined) | 0.509% (inactive) |  |

Source: PubChem BioAssay AID624263 (National Center for Advancing Translational Sciences (NCATS), 2012)
